IL-1B inflam inh = inhibitors of inflammasome signaling (IL-1 beta secretion). THP-1 LPS/ATP IL-1B secretion, AlphaLISA, 16 h; active compounds read low. activity change, % at 57.5 µM. hit rate 4.7% among 360,000. AID 743279; in the data active means activity change below about -50%; inconclusive means mostly about -30% to -49%; further: on the % scale 0 is the no-effect control and ±100 the full control effect
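THP-1 cells pretreated 1 hr with compounds (up to 57.5 uM final), then stimulated with LPS (250 ng/mL final) plus ATP (1.25 mM final); secreted IL-1B measured by AlphaLISA after 16 hr, decreased signal indicating inhibition.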
Chronic BCR inh = blocks chronic active B-cell receptor signaling; Potency, µM (series often up to 46.1 µM), inactives show at the top dose activity change, negative = inhibition, usual class: inhibitors; ABC-DLBCL IkBa-CBG/CBR reporter, luminescence ratio, 4 h; hit rate 0.05% among 340,000; active means well fitted inhibition curve with a large enough effect in the signal ratio, with a control signal flat, not every such curve was filed as active; inconclusive means small, poorly fitted or top-dose-only effect, or effect the other way, or a change in a side signal; the % refers to the signal ratio;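 further: potency means the concentration at half of the fitted maximal effect; plate controls were basal doxycycline-induced cells for no effect and cells given 10 µM MG132 for full effect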
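Cell line TMD8 (human ABC DLBCL), stably expressing tet-inducible CBG68-IkBa fusion and CBR; IMDM/0.5% FBS; cpd up to 46 uM; dox induction, 4 h, 37C/5% CO2; dual luminescence; green/red ratio; MG132 control.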
MCF10A rerep = induces DNA re-replication in MCF 10a normal breast cells; AID 624296; MCF 10A DNA re-replication, Hoechst nuclear intensity, 48 h; Potency, µM (top dose mostly 46.1 µM), for the others: at the top dose activity, positive = re-replication, hits mostly activators; hit rate 2.9% among 350,000; further: potency means the concentration at half of the fitted maximal effect; % of control where 0% means no effect; nearly all actives have a fitted effect of over 50% in size
DT40 TDP1 CPT = growth inhibition of DT40 Tdp1-/-;hTDP1 cells with camptothecin (screen for TDP1 inhibitors). Potency, µM (highest dose often 46.2 µM), for the others: at the highest dose activity change, negative = growth inhibition, most hits filed as inhibitors. chicken DT40 Tdp1-/-;hTDP1 cells + 20 nM CPT, ATP luminescence, 48 h. hit rate 12% among 420,000. AID 686979; further: potency means the concentration at half of the fitted maximal effect; on the % scale 0 is the no-effect control and ±100 the full control effect; nearly all actives have a fitted effect of over 55% in size
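Chicken DT40 Tdp1-/- cells complemented with human TDP1, 400 cells/well, exposed to compounds plus 20 nM camptothecin for at least 48 h at 37 C; viability read as ATP content by CellTiter-Glo luminescence.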
DT40 TDP1 no CPT = qHTS for Inhibitors of human tyrosyl-DNA phosphodiesterase 1 (TDP1): qHTS in cells in absence of CPT; DT40 Tdp1-/- hTDP1 cells, no CPT, ATP luminescence, 48 h; AID 686978, 2013; Potency, µM (top dose mostly 46.2 µM), for the others: at the highest dose activity change, negative = growth inhibition, hits mostly inhibitors; hit rate 15% among 420,000; further: potency means the concentration at half of the fitted maximal effect; on the % scale 0 is the no-effect control and ±100 the full control effect; nearly all actives have a fitted effect of over 55% in size
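Luminescent ATP content (CellTiter-Glo) served as the growth readout. Knockout chicken DT40 cells expressing human TDP1 were exposed to compounds without camptothecin for a minimum 48 hr at 37 °C.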
SW480 rereplic = DNA re-replication induction in SW480 cells; SW480 DNA re-replication, Hoechst DNA content imaging, 48 h; Potency, µM (top dose mostly 46.1 µM), for the others: top-dose re-replication activation, actives largely listed as activators; hit rate 1.8% among 340,000; further: potency means the concentration at half of the fitted maximal effect; % of control where 0% means no effect; nearly all actives have a fitted effect of over 55% in size
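Hoechst fluorescence of nuclei (405 nm excitation, 500-530 nm emission) measured by plate-scanning imager after 48 hr compound exposure at 37 C; re-replication scored as increased number of nuclei with elevated intensity.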
The depositor's hits bear a star; ? = inconclusive; nt = no result shown. Shown are actives, neighbours in structure and some others; about 19% of the full set was active somewhere. Unless noted, the call rests on the fitted dose curve; in most records, active means well fitted curve in the direction sought with a large enough effect; inconclusive means small, poorly fitted or top-dose-only effect, or another doubt; inactive means no such curve, though single readings can be large; an effect the other way counts as inactive or inconclusive.

SMILES	IL-1B inflam inh	Chronic BCR inh	MCF10A rerep	DT40 TDP1 CPT	DT40 TDP1 no CPT	SW480 rereplic
Cc1ccccc1CN1CCN(C2CCC2)CC1CCO (stereo not drawn)	8.4	?	3.0%	-0.2%	-19.4%	?
COc1cc(Cl)c(C)cc1NC(=O)Cn1c2ncccc2c(=O)n1-c1ccccc1	nt	nt	nt	?	-21.9%	nt
CCCNC(=O)C1(C)CCN(C(=O)c2c(Cl)cccc2Cl)C1 (stereo not drawn)	-10.3	nt	nt	0.1%	5.7%	nt
COc1ccc(NC(=O)C2Cc3ccccc3N2C(=O)c2ccccc2)c(OC)c1 (stereo not drawn)	nt	nt	nt	-25.5%	-23.3%	nt
CN(C(=O)CN(C)S(=O)(=O)c1ccc(F)cc1)c1c(N)n(Cc2ccccc2)c(=O)[nH]c1=O	10.5	-5.9%	0.4%	14.2%	-5.4%	-0.8%
O=C(O)CCCN=CC1=C(O)CNC1=O	-8.3	3.4%	4.2%	?	-16.1%	-0.7%
O=C(COc1ccccc1)NCCSCc1ccccc1Cl	13.7	-6.9%	?	1.7%	-3.8%	-4.4%
COc1ccc(C2Nc3ccccc3C(=O)N2Cc2ccccc2)cc1COc1ccccc1F (stereo not drawn)	nt	nt	nt	?	14.1µM*	nt
CCOCCCNC(=S)N(CCO)Cc1cc2cc3c(cc2[nH]c1=O)OCCO3	14.2	?	-0.8%	-7.6%	6.2%	4.3%
Cc1cc(C(=O)OCC(=O)Nc2ccc(F)cc2F)c(C)o1	-55.3*	?	-5.2%	-8.0%	2.6%	-8.3%
COC(=O)c1c(NC(=O)COc2ccc(C)cc2Br)sc2c1CCCC2	nt	nt	nt	-17.0%	?	nt
CC1CN(S(=O)(=O)c2ccc(C(=O)N3CCc4ccccc43)cc2)CC(C)O1 (stereo not drawn)	-11.1	?	0.3%	-7.9%	-26.1%	-5.3%
CCCCCCCCCCCCCC(=O)Nc1ccc(/C=C/c2ccnc3ccccc23)cc1	nt	nt	nt	11.2µM*	17.8µM*	nt
CC1CCN(S(=O)(=O)N2CCN(C(=O)c3ccc4c(c3)OCO4)CC2)CC1	22.7	-2.3%	1.4%	4.7%	-1.0%	-2.1%
Cc1ccc(-c2cc(C(=O)N3CCN(S(=O)(=O)c4ccc(Br)s4)CC3)[nH]n2)cc1C	nt	nt	nt	14.6µM*	13µM*	nt
Cc1c(N=C2SCC(=O)N2/N=C/c2ccccc2)c(=O)n(-c2ccccc2)n1C	-7.6	?	-0.3%	-5.1%	2.0%	-1.5%
O=C(CCC(=O)c1ccc(Oc2ccccc2)cc1)Nc1ccc(Cl)cc1Cl	?	-2.6%	?	?	-29.8%	5.8µM*
COc1ccc(-n2cc(-c3ccccc3)[nH]c2=S)cc1	2.9	?	-1.3%	13µM*	16.4µM*	-6.7%
Cc1cc(C(=O)NCC2COc3ccccc3O2)c2ccccc2n1 (stereo not drawn)	-69.8*	0.3%	-5.9%	?	?	-1.6%
Cc1ccccc1CSc1nn2c(=O)c(C)nnc2s1	-26.4	?	?	-0.5%	3.6%	22.2%
COc1ccc2[nH]c3c(c2c1)CCN1C(=O)C(CC(=O)NCCC2=CCCCC2)C[C@H](C(=O)N2CCCCC2)[C@@]31C (stereo partly drawn)	-52.0*	0.4%	-6.4%	23.1µM*	18.4µM*	11.1%
CCC(NC(=O)CN1CCN(C(=O)c2cccs2)CC1)c1ccc(C)cc1 (stereo not drawn)	0.0	2.3%	-4.6%	-23.8%	1.2%	-14.8%
COc1ccc(N(C(=O)c2cnccn2)C(C(=O)NCc2ccccc2)c2ccc(O)cc2)cc1 (stereo not drawn)	14.5	-10.1%	-2.4%	11.7%	0.1%	-3.9%
COc1cccc(NC(=O)Cn2c(=O)n(Cc3nc(-c4ccccc4)no3)c(=O)c3ccccc32)c1	nt	nt	nt	-23.8%	?	nt
CCN(CC)S(=O)(=O)c1ccc2c(c1)c(=O)c(C(=O)N1CCN(c3cccc(C)c3)C(C)C1)cn2C (stereo not drawn)	nt	nt	nt	-25.9%	?	nt
SMILES	IL-1B inflam inh	Chronic BCR inh	MCF10A rerep	DT40 TDP1 CPT	DT40 TDP1 no CPT	SW480 rereplic
CCOC(=O)c1cnc(Nc2nc3ccccc3o2)nc1C	-11.7	23.3%	-11.8%	3.16µM*	3.16µM*	?
CN(C)C(=O)C12CCC(C)(C(=O)C1Br)C2(C)C (stereo not drawn)	-21.7	11.8%	9.2%	0.3%	-0.2%	9.2%
Cc1csc2nc(CNS(=O)(=O)c3ccc(-c4ccccc4)cc3)cn12	7.0	-17.0%	-14.8%	?	18.4µM*	-4.5%
Cc1onc(-c2ccccc2Cl)c1C(=O)Oc1cccc2cccnc12	0.0	?	?	4.11µM*	2.91µM*	?
Cc1nn(C)c(C)c1NC(=O)CSc1nc(Cc2ccccc2)nc2c1cnn2-c1ccccc1	3.3	nt	0.9%	?	?	-13.6%
Cc1cc(C)c2c(n1)nn1c(C)c(CCC(=O)Nc3cccc(C)c3C)c(C)nc21	nt	nt	nt	7.31µM*	7.31µM*	nt
COCCOC(=O)c1c(C)n(C)c2ccc(OC(=O)c3c(OC)cccc3OC)cc12	26.7	-2.1%	0.1%	?	16.4µM*	-4.1%
CCCCCCCCCCCCCCCC[n+]1ccc(CC(O)c2c(C)[nH]c3ccccc23)c2ccccc21 (stereo not drawn)	nt	nt	nt	1.58µM*	1.26µM*	nt
O=C(NCc1ccccc1)c1ccc(NC(=O)C2CCC2)cc1	-20.9	nt	?	6.0%	-0.8%	1.7%
CC1(C(=O)NCc2ccccc2)CN(S(C)(=O)=O)CC(=O)N1C1CC1 (stereo not drawn)	7.9	nt	nt	11.8%	5.7%	nt
CCN(C[C@H]1N[C@@](C)(C(=O)OC)[C@H]2C(=O)N(Cc3ccccc3)C(=O)[C@@H]12)C(=O)Nc1ccc(F)cc1	8.5	1.9%	-4.7%	9.0%	-4.9%	-0.4%

Source: PubChem BioAssay
